# Results published in PMC11006913.
# Positions count from the first letter of the chain named.
# Assays:
# Assay in all cases: PBM; 200 nM protein, PBS
# Settings in all cases: dsDNA, one strand shown
# [1] = target: NKX2-5 (Homo sapiens, UniProt P52952 125-210, R139K)
# [2] = target: T1, NKX2-6 (Homo sapiens, UniProt A6NCS4 118-204, R150C)
# T1 sequence: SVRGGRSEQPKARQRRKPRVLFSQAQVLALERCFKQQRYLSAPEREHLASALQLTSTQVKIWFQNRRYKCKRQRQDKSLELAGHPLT
# [3] = target: HOXA4 (Homo sapiens, UniProt Q00056 201-287, W262R)
# [4] = target: HOXA4 (Homo sapiens, UniProt Q00056 201-287, R217L)
# [5] = target: HOXA4 (Homo sapiens, UniProt Q00056 201-287)
# [6] = target: HOXA4 (Homo sapiens, UniProt Q00056 201-287, W262F)
# [7] = target: NKX2-5 (Homo sapiens, UniProt P52952 125-210)
# [8] = target: HOXA7 (Homo sapiens, UniProt P31268 116-202)
# [9] = target: HOXA7 (Homo sapiens, UniProt P31268 116-202, W177C)
# [10] = target: T2, PAX4 (Homo sapiens, UniProt O43316 9-242, R200K)
# T2 sequence: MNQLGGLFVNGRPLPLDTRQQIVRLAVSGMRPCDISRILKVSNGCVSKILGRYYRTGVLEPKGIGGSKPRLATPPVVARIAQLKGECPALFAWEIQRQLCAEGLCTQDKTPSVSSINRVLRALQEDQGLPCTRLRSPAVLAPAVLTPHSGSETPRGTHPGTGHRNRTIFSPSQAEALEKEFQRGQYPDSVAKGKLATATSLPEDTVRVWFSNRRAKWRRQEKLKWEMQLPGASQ
# [11] = target: T3, PAX4 (Homo sapiens, UniProt O43316 9-242)
# T3 sequence: T2 sequence with K192R
# [12] = target: ALX3 (Homo sapiens, UniProt O95076 139-225, N203Q)
# [13] = target: T4, PAX4 (Homo sapiens, UniProt O43316 9-242, R200Q)
# T4 sequence: T2 sequence with K192Q
# [14] = target: T5, PAX4 (Homo sapiens, UniProt O43316 9-242, F177V)
# T5 sequence: T2 sequence with F169V, K192R
# [15] = target: ALX3 (Homo sapiens, UniProt O95076 139-225)
# [16] = target: T6, PAX4 (Homo sapiens, UniProt O43316 9-242, F177Y)
# T6 sequence: T2 sequence with F169Y, K192R
# [17] = target: ALX3 (Homo sapiens, UniProt O95076 139-225, L168Q)
# [18] = target: ALX3 (Homo sapiens, UniProt O95076 139-225, L168V)
# [19] = target: T7, PAX4 (Homo sapiens, UniProt O43316 9-242, R227W)
# T7 sequence: T2 sequence with K192R, R219W
# [20] = target: ALX3 (Homo sapiens, UniProt O95076 139-225, N203S)
# [21] = target: HOXA2 (Homo sapiens, UniProt O43364 129-215, R185T)
# [22] = target: HOXA2 (Homo sapiens, UniProt O43364 129-215, R185K)
# [23] = target: HOXA2 (Homo sapiens, UniProt O43364 129-215, Y150S)
# [24] = target: HOXA2 (Homo sapiens, UniProt O43364 129-215)
# Sequence of HOXA2 (Homo sapiens, UniProt O43364 129-215) (O43364 129-215): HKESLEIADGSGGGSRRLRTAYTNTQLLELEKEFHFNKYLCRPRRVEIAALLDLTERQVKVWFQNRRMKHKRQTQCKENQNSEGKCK
# Sequence of NKX2-5 (Homo sapiens, UniProt P52952 125-210, R139K) (P52952 125-210 R139K): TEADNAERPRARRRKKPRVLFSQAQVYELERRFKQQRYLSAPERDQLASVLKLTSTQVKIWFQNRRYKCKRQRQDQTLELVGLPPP
# Sequence of NKX2-5 (Homo sapiens, UniProt P52952 125-210) (P52952 125-210): as the sequence (P52952 125-210 R139K) above, with K15R counted along it
# Sequence of HOXA4 (Homo sapiens, UniProt Q00056 201-287, W262F) (Q00056 201-287 W262F): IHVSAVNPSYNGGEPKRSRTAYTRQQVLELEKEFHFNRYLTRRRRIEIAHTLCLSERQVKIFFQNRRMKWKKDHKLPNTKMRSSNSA
# Sequence of HOXA4 (Homo sapiens, UniProt Q00056 201-287) (Q00056 201-287): as the sequence (Q00056 201-287 W262F) above, with F62W counted along it
# Sequence of HOXA4 (Homo sapiens, UniProt Q00056 201-287, W262R) (Q00056 201-287 W262R): as the sequence (Q00056 201-287 W262F) above, with F62R counted along it
# Sequence of HOXA4 (Homo sapiens, UniProt Q00056 201-287, R217L) (Q00056 201-287 R217L): as the sequence (Q00056 201-287 W262F) above, with R17L, F62W counted along it
# Sequence of ALX3 (Homo sapiens, UniProt O95076 139-225, L168Q) (O95076 139-225 L168Q): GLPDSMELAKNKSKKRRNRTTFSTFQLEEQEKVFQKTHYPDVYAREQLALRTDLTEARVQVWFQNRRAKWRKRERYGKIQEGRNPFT
# Sequence of HOXA2 (Homo sapiens, UniProt O43364 129-215, R185K) (O43364 129-215 R185K): as the sequence (O43364 129-215) above, with R57K counted along it
# Sequence of HOXA2 (Homo sapiens, UniProt O43364 129-215, R185T) (O43364 129-215 R185T): as the sequence (O43364 129-215) above, with R57T counted along it
# Sequence of ALX3 (Homo sapiens, UniProt O95076 139-225, N203Q) (O95076 139-225 N203Q): as the sequence (O95076 139-225 L168Q) above, with Q30L, N65Q counted along it
# Sequence of HOXA7 (Homo sapiens, UniProt P31268 116-202) (P31268 116-202): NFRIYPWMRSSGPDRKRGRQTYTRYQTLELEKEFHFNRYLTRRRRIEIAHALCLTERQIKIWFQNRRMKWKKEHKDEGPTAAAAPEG
# Sequence of ALX3 (Homo sapiens, UniProt O95076 139-225) (O95076 139-225): as the sequence (O95076 139-225 L168Q) above, with Q30L counted along it
# Sequence of HOXA7 (Homo sapiens, UniProt P31268 116-202, W177C) (P31268 116-202 W177C): as the sequence (P31268 116-202) above, with W62C counted along it
# Sequence of HOXA2 (Homo sapiens, UniProt O43364 129-215, Y150S) (O43364 129-215 Y150S): as the sequence (O43364 129-215) above, with Y22S counted along it
# Sequence of ALX3 (Homo sapiens, UniProt O95076 139-225, N203S) (O95076 139-225 N203S): as the sequence (O95076 139-225 L168Q) above, with Q30L, N65S counted along it
# Sequence of ALX3 (Homo sapiens, UniProt O95076 139-225, L168V) (O95076 139-225 L168V): as the sequence (O95076 139-225 L168Q) above, with Q30V counted along it
sequence,measurement,setting,value
CACAAGTG,binding signal,[1],"12.4 upbm affinity estimate (log intensity, higher = more binding, comparable within an allelic series)"
same,binding signal,[2],"11.6 upbm affinity estimate (log intensity, higher = more binding, comparable within an allelic series)"
CACCCCCG,binding signal,[1],"8.95 upbm affinity estimate (log intensity, higher = more binding, comparable within an allelic series)"
same,binding signal,[3],"9.9 upbm affinity estimate (log intensity, higher = more binding, comparable within an allelic series)"
same,binding signal,[4],"9.84 upbm affinity estimate (log intensity, higher = more binding, comparable within an allelic series)"
same,binding signal,[5],"9.95 upbm affinity estimate (log intensity, higher = more binding, comparable within an allelic series)"
same,binding signal,[6],"9.77 upbm affinity estimate (log intensity, higher = more binding, comparable within an allelic series)"
same,binding signal,[7],"9 upbm affinity estimate (log intensity, higher = more binding, comparable within an allelic series)"
AGGCCAGC,binding signal,[1],"8.71 upbm affinity estimate (log intensity, higher = more binding, comparable within an allelic series)"
same,binding signal,[8],"8.41 upbm affinity estimate (log intensity, higher = more binding, comparable within an allelic series)"
same,binding signal,[9],"8.42 upbm affinity estimate (log intensity, higher = more binding, comparable within an allelic series)"
same,binding signal,[7],"8.67 upbm affinity estimate (log intensity, higher = more binding, comparable within an allelic series)"
GCTGGGCC,binding signal,[1],"8.63 upbm affinity estimate (log intensity, higher = more binding, comparable within an allelic series)"
same,binding signal,[10],"9.06 upbm affinity estimate (log intensity, higher = more binding, comparable within an allelic series)"
same,binding signal,[11],"9.06 upbm affinity estimate (log intensity, higher = more binding, comparable within an allelic series)"
same,binding signal,[12],"7.66 upbm affinity estimate (log intensity, higher = more binding, comparable within an allelic series)"
same,binding signal,[13],"9.13 upbm affinity estimate (log intensity, higher = more binding, comparable within an allelic series)"
same,binding signal,[14],"8.94 upbm affinity estimate (log intensity, higher = more binding, comparable within an allelic series)"
same,binding signal,[15],"7.62 upbm affinity estimate (log intensity, higher = more binding, comparable within an allelic series)"
same,binding signal,[16],"9.03 upbm affinity estimate (log intensity, higher = more binding, comparable within an allelic series)"
same,binding signal,[17],"7.58 upbm affinity estimate (log intensity, higher = more binding, comparable within an allelic series)"
same,binding signal,[18],"7.61 upbm affinity estimate (log intensity, higher = more binding, comparable within an allelic series)"
same,binding signal,[19],"9.05 upbm affinity estimate (log intensity, higher = more binding, comparable within an allelic series)"
same,binding signal,[20],"7.64 upbm affinity estimate (log intensity, higher = more binding, comparable within an allelic series)"
same,binding signal,[7],"8.61 upbm affinity estimate (log intensity, higher = more binding, comparable within an allelic series)"
CCCCCAAC,binding signal,[1],"8.66 upbm affinity estimate (log intensity, higher = more binding, comparable within an allelic series)"
same,binding signal,[3],"9.78 upbm affinity estimate (log intensity, higher = more binding, comparable within an allelic series)"
same,binding signal,[21],"6.99 upbm affinity estimate (log intensity, higher = more binding, comparable within an allelic series)"
same,binding signal,[4],"9.67 upbm affinity estimate (log intensity, higher = more binding, comparable within an allelic series)"
same,binding signal,[22],"10.3 upbm affinity estimate (log intensity, higher = more binding, comparable within an allelic series)"
same,binding signal,[5],"9.61 upbm affinity estimate (log intensity, higher = more binding, comparable within an allelic series)"
same,binding signal,[23],"10.3 upbm affinity estimate (log intensity, higher = more binding, comparable within an allelic series)"
same,binding signal,[6],"9.75 upbm affinity estimate (log intensity, higher = more binding, comparable within an allelic series)"
same,binding signal,[24],"6.95 upbm affinity estimate (log intensity, higher = more binding, comparable within an allelic series)"
same,binding signal,[7],"8.6 upbm affinity estimate (log intensity, higher = more binding, comparable within an allelic series)"
